Measurements from PubChem BioAssay.
A number with no mark means an inactive call. Unless noted, how the calls were made is not given here.

test system: not listed separately; assay: HepG2 cytotoxicity, primary screen, cytotoxicity control for P. falciparum antimalarial project, cell-based, ATP luminescence (AID 2303;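 active means inhibition above 50%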;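 further: 0% = DMSO wells and 100% = digitonin-killed cells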); details: HepG2 viability, 24-48 h, at 10 µM, active compounds read high

Structure (SMILES) | inhibition [%]
O=C(/C=C/c1ccc(F)cc1)NC1CCC(CCN2CCc3ccc(-n4cccn4)cc3CC2)CC1 (centres undefined) | 23
Cc1cccc2[nH]c(-c3cccc(-c4ccc(C(=O)N5CCCCC5C(C)O)cc4)c3)nc12 (centres undefined) | 26
COc1ccc(N2CCN(CCCN3CCN(C(=O)c4ccc(/C=C/c5ccc(Cl)c(Cl)c5)cc4)CC3)CC2)c(OC)c1 | 47
C[C@@H](Oc1cc(-n2cnc3ccc(NC(=O)CCN4CCCCC4)cc32)sc1C(N)=O)c1ccccc1Cl | 36
Cc1ccc(CCC(C)NCC(O)c2cccc(C(F)(F)F)c2)cc1 (centres undefined) | -17
O=C(NCc1cccc(C(F)(F)F)c1)C(c1cc2ccccc2o1)N1CCN(C(c2ccccc2)c2ccccc2)CC1 (centres undefined) | -4
COc1ccc(Cl)cc1N1CCN(CCCNC(=O)c2ccc(-c3nc4ccc(C(F)(F)F)cc4[nH]3)c(C)c2)CC1 | 6
CCCCOC(=O)C1=C(C)NC2=C(C(=O)CCC2)C1c1ccc(OC)c(Br)c1 (centres undefined) | 5
Cc1cccc(-c2ccc3c(c2)CC(NCc2cccc(-n4ccnc4)c2)C3)c1 (centres undefined) | 11
CNC(=O)c1ccccc1Nc1nc(Nc2cccnc2)ncc1C | 17
CC(C)(C)S[C@H]1S[C@H](SC(C)(C)C)[C@@H](OC(=O)c2ccccc2)C(OC(=O)c2ccccc2)[C@H]1OC(=O)c1ccccc1 (some centres undefined) | -2
CSC1=NC(=Nc2ccccc2C)C2(CCC(C(C)(C)C)CC2)N1c1ccccc1Cl (centres undefined) | 3
O=C(Nc1ccc(F)cc1)c1cnc(N2CCN(c3ccncc3)CC2)c(Cl)c1 | 41
CC1Cc2ccccc2N1CC(=O)Nc1cc(C(F)(F)F)ccc1-n1cncn1 (centres undefined) | 17

target: L-lactate dehydrogenase (Plasmodium falciparum (isolate CDC / Honduras)) (UniProt Q27743); assay: PfLDH activity inhibition – cell lysate, 3D7 strain, counter-screen for P. falciparum growth inhibition project (AID 2304);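 further: 0% = vehicle and 100% = reference inhibitor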; details: P. falciparum 3D7 crude extract, LDH APAD/NBT absorbance; at 2 µM; active compounds read high
Sequence (Q27743 whole entry, looked up): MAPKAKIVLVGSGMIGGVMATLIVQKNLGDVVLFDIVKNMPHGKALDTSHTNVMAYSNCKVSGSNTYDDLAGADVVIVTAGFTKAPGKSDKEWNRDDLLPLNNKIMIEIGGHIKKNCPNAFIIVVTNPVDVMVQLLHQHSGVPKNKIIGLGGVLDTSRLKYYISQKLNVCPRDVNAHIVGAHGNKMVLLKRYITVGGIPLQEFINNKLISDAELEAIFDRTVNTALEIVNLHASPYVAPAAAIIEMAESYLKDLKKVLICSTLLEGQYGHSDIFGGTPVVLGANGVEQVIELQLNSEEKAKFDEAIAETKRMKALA

Structure (SMILES) | inhibition [%]
COCCNCc1cccc(-c2ccc(CNC3CCN(Cc4ccccc4)CC3)cc2)c1 | -7
CCC(C)C#Cc1c(C)nc(N)nc1N (centres undefined) | 3
Cc1cc(NC(=O)NCCN2CCC(NS(=O)(=O)c3ccccc3Cl)C2)c2ccccc2n1 (centres undefined) | -5
O=C(CCc1ccccc1)NC(c1ccc(Cl)cc1)c1ccc2cccnc2c1O (centres undefined) | 2
Fc1ccc2nc(-c3ccc(-c4cccc(CN5CCCCC5)c4)cc3)[nH]c2c1 | -6
O=C(Nc1ccc(-c2nc3ccccc3[nH]2)cc1)C1CCCN(C2CCC2)C1 (centres undefined) | 4
NC(=O)C1CCN(Cc2ccc(-c3ccc(-c4nc5ccc(C(F)(F)F)cc5[nH]4)cc3)cc2)CC1 | -1
COc1ccc(-c2cccc(NC(=O)c3ccc(Cl)cc3)c2)cc1CNC(C)C | -4
COc1ccc(CNC2CCN(C)CC2)cc1-c1ccc(S(=O)(=O)NCCc2ccccn2)c(F)c1 | 1
Cc1cnc(NCCc2ccc(F)cc2)nc1N[C@@H](CC(C)C)C(=O)Nc1ccccc1 | -1
Oc1ccc(Br)cc1-c1nc2ccc(Cl)cc2nc1-c1cc(Br)ccc1O | 5
COc1ccc(CNC2CCN(C)CC2)cc1-c1cccc(S(=O)(=O)NCc2ccccc2)c1 | -1
CC[C@H](C)CNC(=O)c1ccnc(-c2ccc(CNCCCc3ccccc3)cc2)c1 | -4
CS(=O)(=O)c1ccc2nc(-c3cc(-c4ccc(OCCN5CCOCC5)cc4)cnc3N)[nH]c2c1 | -4
Cc1ccc2[nH]c3ccccc3c(=O)c2c1 | -1
Cc1ccc(-c2nnc3c4ccccc4c(C)nn23)cc1S(=O)(=O)N1CCN(CCO)CC1 | -4
Cc1cc(N2CCN(C3CCCCC3)CC2)nc2cccc(O)c12 | -3
CC(C)C[C@H](NC(=O)[C@H](Cc1ccccc1)NC(=O)CCN1C(=O)COc2ccc(C(=O)O)cc21)C(=O)NC(CC1CCCCC1)C(O)CC(=O)NCCCn1ccnc1 (some centres undefined) | -8
COc1c(C2=CCN(CCCCNC(=O)c3ccc(-c4ccc(C#N)cc4)cc3)CC2)c(C)cc2c1C(C)(C)CCC2(C)C | -2
Cc1cc(N2CCC(NS(=O)(=O)c3ccccc3)CC2)nc(Nc2cccc(C#N)c2)n1 | 3

Structure (SMILES) | inhibition [%]
O=C(Nc1ccc(Cl)cn1)c1sc2ccccc2c1O | -3
Cc1ccc(NC(=O)NC2CCN(CCC(NC(=O)Cc3ccccc3)c3ccc(Cl)c(Cl)c3)CC2)cc1 (centres undefined) | -1
Cc1cc(N)c2cc(NC(=O)c3cccc4ccccc34)ccc2n1 | 4
Cc1cc(NCCCN2CCCC2=O)n2c(nc3ccccc32)c1C#N | -1
COc1ccc(F)cc1-c1cccc(CNC2CCN(CC3Cn4c(=O)ccc5ccc(F)c3c54)CC2)c1 (centres undefined) | 1
NC(=O)C1CCN(Cc2cccc(-c3cccc(-c4nc5ccc(C(F)(F)F)cc5[nH]4)c3)c2)CC1 | 3
O=C(/C=C/c1ccc(F)cc1)NC1CCC(CCN2CCc3ccc(-n4cccn4)cc3CC2)CC1 (centres undefined) | 3
Cc1cccc2[nH]c(-c3cccc(-c4ccc(C(=O)N5CCCCC5C(C)O)cc4)c3)nc12 (centres undefined) | -2
COc1ccc(N2CCN(CCCN3CCN(C(=O)c4ccc(/C=C/c5ccc(Cl)c(Cl)c5)cc4)CC3)CC2)c(OC)c1 | -3
C[C@@H](Oc1cc(-n2cnc3ccc(NC(=O)CCN4CCCCC4)cc32)sc1C(N)=O)c1ccccc1Cl | 3
Cc1ccc(CCC(C)NCC(O)c2cccc(C(F)(F)F)c2)cc1 (centres undefined) | 4
O=C(NCc1cccc(C(F)(F)F)c1)C(c1cc2ccccc2o1)N1CCN(C(c2ccccc2)c2ccccc2)CC1 (centres undefined) | 0
COc1ccc(Cl)cc1N1CCN(CCCNC(=O)c2ccc(-c3nc4ccc(C(F)(F)F)cc4[nH]3)c(C)c2)CC1 | -2
CCCCOC(=O)C1=C(C)NC2=C(C(=O)CCC2)C1c1ccc(OC)c(Br)c1 (centres undefined) | -4
Cc1cccc(-c2ccc3c(c2)CC(NCc2cccc(-n4ccnc4)c2)C3)c1 (centres undefined) | 0
CNC(=O)c1ccccc1Nc1nc(Nc2cccnc2)ncc1C | 1
CC(C)(C)S[C@H]1S[C@H](SC(C)(C)C)[C@@H](OC(=O)c2ccccc2)C(OC(=O)c2ccccc2)[C@H]1OC(=O)c1ccccc1 (some centres undefined) | 5
CSC1=NC(=Nc2ccccc2C)C2(CCC(C(C)(C)C)CC2)N1c1ccccc1Cl (centres undefined) | 4
O=C(Nc1ccc(F)cc1)c1cnc(N2CCN(c3ccncc3)CC2)c(Cl)c1 | -3
CC1Cc2ccccc2N1CC(=O)Nc1cc(C(F)(F)F)ccc1-n1cncn1 (centres undefined) | 1
